Among all 69,000 compounds or so, about 8,600 (12%) showed an effect of 50% or more. Only a selection was taken, and strong results are over-represented in it overall.
What follows are molecules tested on Plasmodium berghei (assay: Screen against P. berghei liver stage (PbLuc), transformed with Luciferase, at 10uM). Details: tested at 10 uM.
Assay type: functional, HepG2

Going from `COc1ccc(CN2CCN(c3ncc(Cl)cn3)CC2)cc1` to `CCc1ccc(CN2CCN(c3ncc(Cl)cn3)CC2)nc1`, the INHIBITION rises from 11.8% to 50.1%.

Going from `COc1ccccc1N1CCN(C(=O)CCn2nnnc2C)CC1(C)C` to `COc1ccccc1N1CCN(C(=O)CCn2ccnc2C)CC1(C)C`, the INHIBITION falls from 51.8% to 6.31%.

Compared with `COc1ccccc1N1CCN(C(=O)CCn2ccc(C)n2)CC1(C)C`, `COc1ccccc1N1CCN(C(=O)Cn2nccc2C)CC1(C)C` is lower in INHIBITION: 8.48% for the first, -56.6% for the second.

Compared with `COc1ccccc1N1CCN(C(=O)Cn2nc(C)cc2C)CC1(C)C`, `COc1ccc(N2CCN(C(=O)CCn3nnnc3C)CC2(C)C)cc1` is lower in INHIBITION: 52.8% for the first, -34.8% for the second.

Compared with `CC1=C(C(=O)NCCc2n[nH]c3c2CCCC3)C(C)NC(=O)N1` (stereo not drawn), `Cc1ccc(CNC(=O)N2CCOCC2C2CC2)cc1F` (stereo not drawn) is higher in INHIBITION: -22.3% for the first, 49.3% for the second.

Going from `COCCn1ccnc1C1CCCN(C(=O)c2cc(F)cc(F)c2)C1` (stereo not drawn) to `COc1ccc(F)cc1C(=O)N1CCCC(CNS(C)(=O)=O)C1` (stereo not drawn), the INHIBITION falls from 40.2% to -38.7%.

Compared with `Cc1occc1C(=O)N1CCCS1(=O)=O`, `COCCC1(C(=O)O)CCCN(C(=O)c2cc(C)oc2C)C1` (stereo not drawn) is higher in INHIBITION: 35.7% for the first, 69.9% for the second.

Going from `Cc1ccsc1CNC(=O)N1CCC(Cc2cnn(C)c2)C1` (stereo not drawn) to `COc1ccc(CNC(=O)N2CCOCC2C2CC2)cc1C` (stereo not drawn), the INHIBITION rises from 11.083% to 66.7%.

Compared with `COc1ccc(CNC(=O)N2CCOCC2C2CC2)c(C)c1` (stereo not drawn), `Cc1cccc(CC2CCCN(C(=O)C3CCOCC3)C2)n1` (stereo not drawn) is higher in INHIBITION: 17.4% for the first, 30.4% for the second.

Compared with `COc1ccccc1C1Cn2c(C)cnc2CN1Cc1c[nH]nc1C` (stereo not drawn), `Cn1cnc2c1CCN(Cc1csc(Cc3ccccc3)n1)C2` is higher in INHIBITION: -14.2% for the first, -3.7% for the second.

Going from `CN(C)C(=O)CC1CC2(CCN(CC3CC3)CC2)Oc2ccccc21` (stereo not drawn) to `CCN1CCN(C(=O)c2ccc(Cn3ccccc3=O)o2)CC1`, the INHIBITION rises from -51.6% to 39.6%.

First: Cc1cc(C(=O)N2CC[C@](C)(O)[C@H](C)C2)c(C)n1C
Second: CCN1C(=O)CCCC12CCCN(C(=O)c1cc(C)oc1C)C2 (stereo not drawn)
The INHIBITION of the first is higher: -12.2% for the first, -17.1% for the second.

Compared with `CC(c1ccc(F)cc1F)N1CCN(CCC(=O)O)CC1` (stereo not drawn), `CC(c1ccc(F)cc1F)N1CCN(CCC(=O)NC(N)=O)CC1` (stereo not drawn) is higher in INHIBITION: -17.7% for the first, -8% for the second.

Going from `CC(c1ccc(F)cc1F)N1CCN(CCN2CCCC2=O)CC1` (stereo not drawn) to `COCCC1(C(=O)O)CCCN(C(=O)c2cc(F)ccc2OC)C1` (stereo not drawn), the INHIBITION rises from 63% to 79.7%.

First: CCn1nc(C)cc1NC(=O)CCn1nc(C)c(Br)c1C
Second: Cc1nnc(NC(=O)CN2CCCC2c2c(C)nn(C)c2C)s1 (stereo not drawn)
The INHIBITION of the first is higher: 31.7% for the first, -24.2% for the second.

Compared with `COCCn1ccc(=O)c(OCC(=O)Nc2cccc(Cl)c2)c1C`, `COCCCC1(C(=O)O)CCCN(C(=O)c2ccc(Cl)cc2F)C1` (stereo not drawn) is higher in INHIBITION: -21.2% for the first, 39.3% for the second.

Compared with `Cc1cc(C)n(C2CN(CCC(N)=O)C2)n1`, `Cc1cc(CN2CCN(Cc3cnc4c(c3)c(C)nn4C)CC2)on1` is higher in INHIBITION: -4.96% for the first, 11.5% for the second.

First: CC(C)N(C)Cc1cncc2c1CCN(C(=O)c1cccc(C#N)c1)C2
Second: CN(C)C(=O)N1CCc2c(CNc3ncccn3)cncc2C1
The INHIBITION of the first is higher: 12.7% for the first, 6.38% for the second.

Compared with `c1csc(CN2CCc3c(CNc4nncs4)cncc3C2)c1`, `c1cnc(NCc2cncc3c2CCN(Cc2cccs2)C3)nc1` is lower in INHIBITION: 42.7% for the first, -38.7% for the second.

First: CC(=O)NCC(=O)N1CCc2c(CNc3ncccn3)cncc2C1
Second: COCCC(=O)N1CCc2c(CNc3ncccn3)cncc2C1
The INHIBITION of the first is lower: -2.17% for the first, 53.4% for the second.

Going from `c1cnc(NCc2cncc3c2CCN(Cc2cccnc2)C3)nc1` to `c1cnc(NCc2cncc3c2CCN(Cc2ccoc2)C3)nc1`, the INHIBITION rises from 12.4% to 19.4%.

Compared with `c1cnc(NCc2cncc3c2CCN(Cc2ccsc2)C3)nc1`, `Cc1cc(CN2CCc3c(CNc4ncccn4)cncc3C2)oc1C` is higher in INHIBITION: 60.2% for the first, 67.2% for the second.

Going from `Cc1nn(C)c(N2CCOCC2)c1CNC(C)c1cccs1` (stereo not drawn) to `Cc1noc(C)c1CN1Cc2nccn2CC(CN2CCOCC2)C1` (stereo not drawn), the INHIBITION rises from 16.9% to 18.3%.

Going from `COc1ccc(N2CCN(C(=O)C(C)n3cc(Br)cn3)CC2)cc1` (stereo not drawn) to `COCCCC1(C(=O)O)CCCN(C(=O)c2ccc(C(C)C)[nH]c2=O)C1` (stereo not drawn), the INHIBITION rises from 30% to 30.4%.

First: O=C(C1CC1)N1CCC(c2nc(O)c3c(n2)CN(C2CCCC2)CC3)C1 (stereo not drawn)
Second: CCCC1(C(=O)O)CCCN(C(=O)c2cc(Cl)ccc2F)C1 (stereo not drawn)
The INHIBITION of the first is lower: 5.11% for the first, 36.5% for the second.

Going from `COc1cc(NCc2c(C)noc2C)c(C(=O)N(C)C)cc1OC` to `CCN(CC)Cc1cc(C(=O)N2CCCC(CC)(C(=O)O)C2)c(C)o1` (stereo not drawn), the INHIBITION rises from -16.1% to 29.9%.

`COCCC1(C(=O)O)CCCN(C(=O)c2cc(Cl)ccc2F)C1` (stereo not drawn) showed an INHIBITION of 58.8%.

Source: ChEMBL document CHEMBL4513216, “Probing the Open Global Health Chemical Diversity Library for Multistage-Active Starting Points for Next-Generation Antimalarials” (ACS Infect Dis, 2020)
